Measurements from PubChem BioAssay (NCI).
This is part of a sample that, as a whole, favours compounds with a hit. Of some 83,000 tested, about 20% had one in any assay.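 Compound tested at a single concentration for 48 hours in 96-well plates; a percent growth value below 10 was scored as active.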 Active and inactive are the calls of the source.

What was measured:
Test in all cases: NCI-60 one-dose screen, 48 h (100 = growth as untreated, 0 = no growth, -100 = all killed)
Conditions in all cases: 10 µM unless noted
[1] = system: RPMI-8226 leukemia
[2] = system: OVCAR-8 ovarian
[3] = system: OVCAR-5 ovarian
[4] = system: OVCAR-4 ovarian
[5] = system: SK-OV-3 ovarian
[6] = system: IGROV1 ovarian
[7] = system: OVCAR-3 ovarian
[8] = system: HS 578T breast
[9] = system: NCI/ADR-RES ovarian

Measured: growth

CN(C)c1cccc2c(S(=O)(=O)/N=C(\N)Nc3nc4ccccc4s3)cccc12
active: [7] 8.44%
inactive: [1] 62% | [2] 70.6% | [3] 84.2% | [4] 82.4% | [5] 46.6% | [6] 51.7% | [8] 68% | [9] 48%

COc1cc(-c2nn(-c3cccc(NC(=O)Nc4cccc(C(F)(F)F)c4)c3)cc2-c2ccncc2)ccc1Cl
inactive: [3] 28.2% | [4] 11.1% | [6] 14%
active: [1] -14.8% | [2] -36.2% | [5] 4.13% | [7] -42% | [8] -13.7% | [9] -11.9%

O=C(/C=C\c1cccc([N+](=O)[O-])c1)/C=C/c1cccc([N+](=O)[O-])c1
inactive: [2] 80.7% | [3] 90.1% | [4] 95.5% | [5] 95.5% | [6] 52.2% | [7] 67.5% | [8] 90.6% | [9] 91.7%
active: [1] -6.63%

C=C1CCC[C@]2(C)CCC[C@H](C)[C@@H](OC(C)=O)[C@@H]3OC(=O)C(=C)[C@@H]3C[C@H]1O2
inactive: [1] 54.8% | [2] 61.5% | [3] 101% | [4] 61.2% | [5] 85% | [6] 81.8% | [7] 47.9% | [8] 78% | [9] 73.6%

CCN(CC)c1ccc(C(=N)c2ccc(N(CC)CC)cc2)cc1
active: [1] -32.1% | [2] -8.61% | [3] -22.1% | [5] -36.6% | [6] -24.8% | [7] -38.3% | [8] -47.2% | [9] -49.9%
inactive: [4] 12.7%

O=C1C(Cl)=C(Nc2ccccn2)C(=O)c2ccccc21
inactive: [1] 56.5% | [2] 29.5% | [3] 115% | [4] 30.2% | [5] 108% | [6] 34.4% | [7] 26.9% | [9] 34.9%
active: [8] -9.73%

COc1cc(-c2nn(-c3cccc(NC(=O)c4cccc(C(F)(F)F)c4)c3)cc2-c2ccncc2)ccc1Cl
inactive: [2] 11.8% | [3] 49.3% | [4] 46.5% | [6] 34%
active: [1] -1.13% | [5] 7.18% | [7] -25.6% | [8] -5.69% | [9] 2.75%

CC(C)(C)n1cc(-c2ccnc(NCCCNS(=O)(=O)c3ccccc3)c2)c(-c2cccc(O)c2)n1
inactive: [1] 10.5% | [2] 52.4% | [3] 67.7% | [4] 55.9% | [5] 88.6% | [6] 51.1% | [7] 54.1% | [8] 51% | [9] 56.9%

C=C(C)[C@@H]1C[C@@H]2Cc3cc(Cl)ccc3N1O2
inactive: [1] 83.2% | [2] 108% | [3] 83.5% | [4] 89.4% | [5] 108% | [6] 120% | [7] 116% | [8] 95.9% | [9] 100%

OCc1ncc(-c2ccccc2)s1
inactive: [1] 87.6% | [2] 107% | [3] 92.2% | [4] 97.5% | [5] 99.4% | [6] 113% | [7] 101% | [8] 108% | [9] 22.1%

COc1ccc(-c2cc3c(OC)c(OC)c(OC)cc3oc2=O)cc1
active: [7] 5.53% | [9] 4.06%
inactive: [1] 54.6% | [2] 67% | [3] 74% | [4] 81.3% | [5] 67.1% | [6] 61.6% | [8] 33.3%

Cc1ccc(C(=O)C2=Cc3cc4ccccc4n3Cc3cnnn32)cc1
inactive: [1] 99.9% | [2] 106% | [3] 96.2% | [4] 104% | [5] 99.6% | [6] 104% | [7] 109% | [8] 94% | [9] 108%

O=C(C1=Cc2cc3ccccc3n2Cc2cnnn21)c1ccccc1
inactive: [1] 53.1% | [2] 51.8% | [3] 89.2% | [4] 82.7% | [5] 67.8% | [6] 44.6% | [7] 26.9% | [8] 69% | [9] 27%
